Legend:
[1] = target: T1, Aspartate--tRNA(Asp/Asn) ligase (Mycobacterium tuberculosis (strain ATCC 25618 / H37Rv)) (UniProt P9WFW3); assay: Assay for Asp RNA synthetase-1 from Mycobacterium tuberculosis; assay type: functional; set-up: scale not given: direction of the effect not stated beside the values; settings: 30 µM; note: in the data most compounds retested in dose-response had high values
T1 sequence (whole entry): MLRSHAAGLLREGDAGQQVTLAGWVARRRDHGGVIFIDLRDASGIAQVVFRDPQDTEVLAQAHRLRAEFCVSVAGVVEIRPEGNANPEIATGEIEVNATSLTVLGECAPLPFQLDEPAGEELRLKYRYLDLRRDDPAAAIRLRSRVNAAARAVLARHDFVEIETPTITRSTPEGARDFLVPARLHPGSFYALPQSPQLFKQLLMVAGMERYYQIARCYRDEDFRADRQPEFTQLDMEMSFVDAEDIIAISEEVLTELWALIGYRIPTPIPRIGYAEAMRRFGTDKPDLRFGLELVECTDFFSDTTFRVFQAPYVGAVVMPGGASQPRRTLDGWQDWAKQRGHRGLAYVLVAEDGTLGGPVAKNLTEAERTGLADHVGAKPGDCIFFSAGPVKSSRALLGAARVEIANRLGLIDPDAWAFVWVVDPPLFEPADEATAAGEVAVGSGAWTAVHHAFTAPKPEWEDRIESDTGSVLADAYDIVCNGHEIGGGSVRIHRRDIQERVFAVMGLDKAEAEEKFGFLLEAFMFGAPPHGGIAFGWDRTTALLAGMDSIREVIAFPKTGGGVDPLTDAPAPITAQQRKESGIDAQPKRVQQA

[2] = target: Shiga toxin 2 (Escherichia coli O157:H7) (UniProt P09385+P09386); assay: E. coli 0.157:H7 Shiga Toxin SOP - stx2 screening assay; assay type: functional; set-up: scale not given: direction of the effect not stated beside the values; settings: 30 µM

| Structure (SMILES) | Percent Effect [1] | Percent Effect [2] |
| --- | --- | --- |
| CNC(=O)C1CCN(C(=O)c2ccn(-c3ccc(F)cc3)n2)CC1 | 3.5% | 7.26% |
| O=C(NCCOc1ncc(Cl)cc1Cl)c1ccncc1 | 5.64% | -19.5% |
| CC(NCc1cccnc1)c1ccc(OCC(=O)NC2CC2)cc1 (configuration not stated) | 4.26% | -1.84% |
| CCn1c(C)cc(C(=O)N2CCCC(n3nc(C)nc3C)C2)c1C (configuration not stated) | -4.26% | 16% |
| Cc1cc(-c2cnc(N3CCCC(C)C3)nc2-c2cccnc2C)on1 (configuration not stated) | 7.13% | -30.1% |
| Cc1cnc(CN2CCCC2c2noc(C)n2)cn1 (configuration not stated) | 0.514% | 4.6% |
| Cc1c(C(=O)N2CCCC2c2cnn(C)c2)nnn1-c1ccccc1 (configuration not stated) | -1.92% | -11.8% |
| COc1ccc(C)cc1NC(=O)Nc1cnc(N2CCN(C)CC2)nc1 | 0.539% | -18.8% |
| O=C(CCc1nccs1)N1CCCC(N2CCNC2=O)C1 (configuration not stated) | 6.01% | -8.24% |
| COc1cc2cc(C(=O)N[C@@H](C)C(=O)O)n(C)c2c(OC)c1OC | -3.11% | -30.8% |
| CCCNC(=O)CCC(=O)Nc1ccc(-n2cncn2)c(F)c1 | -1.12% | 5.57% |
| O=C(NCCCN1CCOCC1)Nc1cnc2cc(Cl)ccc2c1O | 1.35% | -13.4% |
| COCCN1C[C@@H](C)[C@@]2(COCCN(C(=O)Cc3ccccc3)C2)C1 | 1.75% | -6.45% |
| Cc1ccc(CN2C[C@@H]3COC[C@H](C(=O)N4CCCCO4)[C@@H]3C2)o1 | 1.57% | -5.34% |
| O=C(c1ccnnc1)N1C[C@@H]2CC[C@H](Oc3cccc(F)c3)[C@@H]2C1 | 3.77% | -5.52% |
| CCN(CC)Cc1cn2c(n1)CN(C(=O)c1cnccn1)CC2 | 0.29% | 5.28% |

From ChEMBL document CHEMBL3988442, “University of Dundee, Small-Polar-MMV Screening Library” (2021)
